From PubChem BioAssay
Pf growth 96h = Primary qHTS for delayed death inhibitors of the malarial parasite plastid, 96 hour incubation. P. falciparum luciferase reporter growth, 96 h. Potency, µM (highest dose often 28.7 µM), inactives show top-dose activity change, negative = inhibition, hits mostly inhibitors. 320,000 compounds, 6.9% hits; further: potency means the concentration at half of the fitted maximal effect
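Plates of compound plus infected erythrocytes (2% hematocrit, 0.05% parasitemia final) incubate 96 hours, 37 C, 5% CO2. Detection reagent added; reduced luminescence from the parasites' luciferase reporter flags inhibition.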
HCV inhibitor = qHTS Assay for Inhibitors of Hepatitis C Virus (HCV); Huh7.5.1 HCVcc-Cre infection, luciferase reporter, 44 h; Potency, µM (series often up to 41.8 µM), inactives show top-dose activity change, negative = inhibition, usual class: inhibitors; 340,000 compounds, 3.4% hits; AID 651820, 2012; further: potency means the concentration at half of the fitted maximal effect
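Infectious HCVcc-Cre (~0.5 moi) was added to cells just after compound, with cells seeded 4 h earlier at 1,000 per well. Luciferase activity after 44 h culture reported infection; substrate was incubated 15 min at room temperature before reading.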
HCMV antiviral = qHTS Assay for inhibitors of the human cytomegalovirus (HCMV); HFF cells, HCMV-luciferase reporter, 72 h; hits give low values; activity change, negative = inhibition, % at 57.5 µM; 410,000 compounds, 4.5% hits; in the data active means activity change below about -60%; inconclusive means no clear call, values can overlap the other calls; inactive means above about -39%
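Steps: HFFs plated, 16 h 37C; compounds added; HCMV-luciferase added to MOI 1 PFU/cell; 72 h 37C; OneGlo reagent, 5 min room temperature; luminescence read, normalized to controls.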
Marburg entry inh = qHTS for inhibitors of binding or entry into cells for Marburg Virus | 300,000 compounds, 1.8% hits | Potency, µM (titrated, usually from 37.8 µM), inactives show at the highest dose activity change, negative = inhibition, hits mostly inhibitors | Marburg virus pseudotyped entry inhibition, cell reporter; calls by dose curve; tested in HEK293 cells; further: potency means the concentration at half of the fitted maximal effect
Pf growth 48h = Primary qHTS for delayed death inhibitors of the malarial parasite plastid, 48 hour incubation. 310,000 compounds, 5.9% hits. Potency, µM (doses to about 28.7 µM), inactives show at the highest dose activity change, negative = inhibition, usual class: inhibitors. AID 504832, 2011. P. falciparum luciferase growth in erythrocytes, 48 h; further: potency means the concentration at half of the fitted maximal effect
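Parasite viability was followed by luminescence of a genomically integrated firefly luciferase. Cultures held 0.1% parasitemia at 2% hematocrit (final), incubated under 5% CO2 at 37 C.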
LASV entry inh = qHTS for Inhibitors of binding or entry into cells for Lassa Virus. AID 540256, 2011. 300,000 compounds, 1.2% hits. Potency, µM (series often up to 37.9 µM), inactives show top-dose activity change, negative = inhibition, most hits filed as inhibitors. Lassa virus pseudotype entry inhibition, cell reporter; calls by dose curve; tested in HEK293 cells; further: potency means the concentration at half of the fitted maximal effect; nearly all actives have a fitted effect of over 50% in size
* hit, by the source's call; ? = inconclusive; . = no result shown; ! = not confirmed by another sample; [ ] = remark or other dose. In the library only some 14% were active in any assay of this set; here they are far more common. Unless noted, the call rests on the fitted dose curve; in most records, active means well fitted inhibition curve with a large enough effect; inconclusive means small, poorly fitted or top-dose-only effect, or another doubt; inactive means no such curve, though single readings can be large or run the other way. On the % scale 0 is the no-effect control and ±100 the full control effect.

SMILES	Pf growth 96h	HCV inhibitor	HCMV antiviral	Marburg entry inh	Pf growth 48h	LASV entry inh
COc1ccccc1Oc1cn[nH]c1-c1ccc(OCC(=O)NN)cc1O	?	10%	-5	.	8%[0.00184 µM]	.
CC1Cc2ccccc2N1S(=O)(=O)c1cccc(C(=O)N2CCN(c3ncccn3)CC2)c1 (centres undefined)	?	?	-98*	?	?	?
CC(C)c1ccc2oc(=O)cc(CN3CCN(c4ccc(F)cc4)CC3)c2c1	.	-1%	1	?	13µM*	-30%
Cc1c(C(=O)Nc2ccc3oc(-c4cccnc4)nc3c2)oc2ccccc12	?	?	-67*	-19%	?	18µM*
O=C(Nc1ccc(-c2noc(CCc3ccccc3)n2)cc1)c1cccnc1	27%	11µM*	?	?	?	?
CC(=O)c1c(C)oc2ccc(N(C(C)=O)S(=O)(=O)c3ccc(Br)cc3)cc12	.	?	?	?	.	-13%
O=S(=O)(NCCc1ccccc1F)c1cccc(S(=O)(=O)N2CCOCC2)c1	6.6µM*	5%	-1	1%	-5%	-30%
COCCCNC(=O)/C(C#N)=C/c1c(N2CCN(c3cccc(Cl)c3)CC2)nc2c(C)cccn2c1=O	?	?	-16	?	?	?
COc1ccc(COC(=O)N/N=C2\C[C@@H](O)[C@@H](O)[C@@H]3[C@@H]4C(=O)N(Cc5ccc6c(c5)OCO6)C(=O)[C@@H]4CC[C@@H]23)cc1	.	.	.	4%[14.2 µM]	.	.
CN(C)c1ccc(C=C2C=CC=C2)cc1	.	-14%	0	0%	.	14%
CCCCNC(=O)CSc1nc2nc(C)c(Cc3ccccc3C)c(C)n2n1	.	.	-25	4%[46.1 µM]	.	?
O=C(c1ccccc1)N1CCN(C(=O)c2ccccc2)c2ccccc21	.	3.2µM*	-100*	?	.	?
COc1ccccc1NC(=O)C(=O)NCC(c1ccc2c(c1)OCO2)N1CCN(C)CC1 (centres undefined)	.	.	-29	.	.	-12%[46.1 µM]
O=C(c1ccc(Cl)nc1)c1cccs1	45%	24%	.	-3%	14%	16%
COc1ccc(C)cc1NC(=O)c1ccc2c(SCC(=O)O)c3c(nc2c1)CCCC3	8.3µM*	-12%	0	13%[46.1 µM]	?	?
COc1cccc(-c2nc(CS(=O)(=O)CC(=O)Nc3ccc(F)cc3F)c(C)o2)c1	8%	11µM*	26	-25%[46.1 µM]	8%	?
COc1ccccc1N1CCN(S(=O)(=O)c2cc(C(F)(F)F)cc(C(F)(F)F)c2)CC1	6.6µM*	6%	72	.	6.6µM*	.
CCCCCC[N+](C)(C)CC/C=C1/c2ccccc2Sc2ccc(Cl)cc21	2.1µM*	-9%	-7	.	?	.
COc1cc(C#Cc2c(-c3ccccc3)n(C)c3ccccc23)cc(OC)c1	12µM*	-28%[8.37 µM]	-5	.	?	.
CC(=O)Nc1cccc(/C(C)=N/NC(=O)c2cccc(S(=O)(=O)N3CCOCC3)c2)c1	12µM*	1%	-31	-20%	-2%	25%
COc1ccccc1C(C)NC(=O)c1ccc(C)o1 (centres undefined)	13µM*	?	101	?	.	-9%
Cc1ccc(C)c(CNC(=O)c2sc3ncnc(N(C)C4CCCCC4)c3c2C)c1	.	.	-26	.	.	?
CNC[C@@H]1OCc2cnnn2CCCC(=O)N([C@H](C)CO)C[C@H]1C	.	.	-2	.	.	.
COc1ccc2c(C)cc(SCC(=O)Nc3nsc(-c4ccccc4C)n3)nc2c1	.	.	-2	21%[46.1 µM]	.	22%[46.1 µM]
CCOc1ccc2nc(NC3=NC(c4ccc(OC)cc4)CC(=O)N3)nc(C)c2c1 (centres undefined)	10µM*	8.9µM*	-70*	?	?	?
SMILES	Pf growth 96h	HCV inhibitor	HCMV antiviral	Marburg entry inh	Pf growth 48h	LASV entry inh
CCOc1ccccc1OCCCC(=O)N(CC)CC(=O)Nc1ccc(NC(C)=O)cc1	10%	-6%	-13	24%	-6%	-6%
CCOC(=O)N1CCN(c2nc(-c3ccccc3)c3ccccc3n2)CC1	?	?	.	15%[46.1 µM]	10µM*	21%[46.1 µM]
COCCCN(C(=O)C(C)Oc1ccc(Br)cc1)c1c(N)n(Cc2ccccc2)c(=O)[nH]c1=O (centres undefined)	?	?	5	-7%	13µM*	-1%
Brc1ccc(Sc2cnc3ccccc3n2)cc1	-3%	-26%	-5	-5%	3%	-5%
Cc1ccc2nc(N3CCOCC3)c(C=O)cc2c1	-25%	?	17	.	24%	.
COC(=O)C1=CN(C(C)c2ccccc2)C=C(C(=O)OC)C1c1cc(OC)c(OC)c(OC)c1 (centres undefined)	33%	-15%	?	?	1.5µM*	?
COc1ccc(-c2csc(C(O)c3cccc(OC)c3)n2)cc1 (centres undefined)	.	.	-68*	.	.	.
CCOC(=O)c1c(C)[nH]c(C(=O)OCC(=O)N(C)C2CCS(=O)(=O)C2)c1C (centres undefined)	.	-5%	20	5%	21%	3%
Cc1ccc(C(=O)N2CCc3cc(CNC(=O)CCc4ccccc4)ccc32)cc1	.	.	-10	.	.	?
Cc1ccc(CNC(=O)c2nn(-c3ccc(Cl)cc3)nc2CO)cc1	.	.	10	-5%[46.1 µM]	.	?
O=C(Oc1ccc(NC2=C(Cl)C(=O)c3ccccc3C2=O)cc1)c1ccc([N+](=O)[O-])cc1	31%	?	.	1%	17%	.
O=C(Nc1ccc(Cl)c(S(=O)(=O)N2CCOCC2)c1)c1cccs1	.	-14%	-28	?	.	?
COc1cc(OC)c(NS(=O)(=O)c2cc3c(cc2C)N(C(C)=O)CCO3)cc1Cl	.	.	-8	.	.	?
COc1ccc(C(CCN2CCOCC2)c2c(OC)cc(OC)c3c(-c4ccccc4)cc(=O)oc23)cc1 (centres undefined)	.	32µM*	-27	.	.	.
COC(=O)C(C)N1C(=O)S/C(=C\c2ccc(-c3ccc(C(=O)O)cc3C)o2)C1=O (centres undefined)	5%	0%	76	.	31%	.
CCN(CC)S(=O)(=O)c1ccc(N/N=C/c2cccnc2)nc1	-8%	0%	-23	.	?	.
Cc1ccc(C23CC4CC(CC(CN)(C4)C2)C3)cc1	?	?	-22	?	10µM*	?
CC1CCc2c(C(=O)NCCN3CCOCC3)csc2C1 (centres undefined)	8.3µM*	1%	-29	6%	60%	?
